Test results: PubChem BioAssay (Tox21)
Records with an inconclusive call do not appear. Active and inactive are the calls of the source. Unless noted, calls come from the whole dose curve; as a rule, active = well fitted curve in the direction sought with a large enough effect in the repeat runs; inconclusive = weak or mixed curves; inactive = no such curve, though single readings can be large; an effect the other way counts as inactive or inconclusive.

How the values were obtained:
[1] = qHTS assay to identify small molecule agonists of the peroxisome proliferator-activated receptor delta (PPARd) signaling pathway - cell viability counter screen (AID 743211); note: nearly all actives have a fitted effect of over 55% in size
Method in brief: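 PPARd-bla HEK293H cells (3000/well) were pre-incubated 5 h at 37 C, then exposed to compound for 17 h at 37 C. After 2 h with LiveBLAzer substrate, CellTiter-Glo was added to the same wells; luminescence read after 30 min at room temperature.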

[2] = target: Peroxisome proliferator-activated receptor delta (Homo sapiens) (UniProt Q03181); experiment: qHTS assay to identify small molecule agonists of the peroxisome proliferator-activated receptor delta (PPARd) signaling pathway (AID 743212; calls by dose curve)
Chain of Peroxisome proliferator-activated receptor delta (Homo sapiens) (Q03181 whole entry, looked up): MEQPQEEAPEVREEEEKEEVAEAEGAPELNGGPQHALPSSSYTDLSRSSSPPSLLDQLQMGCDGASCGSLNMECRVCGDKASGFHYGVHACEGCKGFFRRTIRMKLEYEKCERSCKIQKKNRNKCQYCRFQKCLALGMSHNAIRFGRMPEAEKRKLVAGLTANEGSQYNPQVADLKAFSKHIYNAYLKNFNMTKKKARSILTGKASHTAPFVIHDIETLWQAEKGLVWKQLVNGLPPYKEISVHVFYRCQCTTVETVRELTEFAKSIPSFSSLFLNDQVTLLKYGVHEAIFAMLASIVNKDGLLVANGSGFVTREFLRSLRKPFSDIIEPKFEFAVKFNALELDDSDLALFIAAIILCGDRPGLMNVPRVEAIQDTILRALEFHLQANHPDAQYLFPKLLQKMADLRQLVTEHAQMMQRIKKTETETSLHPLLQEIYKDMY
Method in brief: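 Cells expressing a UAS-driven beta-lactamase reporter (PPARd-bla HEK293H) were given test compounds after a 5 h settle and kept at 37 C. Reporter activity was then measured as FRET fluorescence using LiveBLAzer B/G substrate.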

[3] = qHTS assay to identify small molecule antagonists of the peroxisome proliferator-activated receptor delta (PPARd) signaling pathway - cell viability counter screen (AID 743213); note: nearly all actives have a fitted effect of over 50% in size
Method in brief: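 Viability counter-screen, qHTS format: PPARd-bla HEK293H, L165041 300 nM final, 17 h compound exposure at 37 C, CellTiter-Glo luminescence after 30 min RT.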

[4] = target: Peroxisome proliferator-activated receptor delta (Homo sapiens) (UniProt Q03181); experiment: qHTS assay to identify small molecule antagonists of the peroxisome proliferator-activated receptor delta (PPARd) signaling pathway (AID 743215; active = well fitted inhibition curve with a large enough effect in the signal ratio in the repeat runs, not every such curve was filed as active; the % refers to the signal ratio;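 note: cells stimulated with agonist L165041 at 300 nM final during compound exposure; series mostly up to about 62 µM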)
Method in brief: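 HEK293H GeneBLAzer PPARd UAS-bla reporter cells; cpd + L165041 300 nM final, 17 h 37 C; LiveBLAzer B/G FRET substrate 2 h RT; fluorescence intensity read-out. Antagonist mode.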

[5] = target: Bile acid receptor (Homo sapiens) (UniProt Q96RI1); experiment: qHTS assay to identify small molecule antagonists of the farnesoid-X-receptor (FXR) signaling pathway (AID 743217; active = well fitted inhibition curve with a large enough effect in the signal ratio in the repeat runs, not every such curve was filed as active; the % refers to the signal ratio)
Chain of Bile acid receptor (Homo sapiens) (Q96RI1 whole entry, looked up): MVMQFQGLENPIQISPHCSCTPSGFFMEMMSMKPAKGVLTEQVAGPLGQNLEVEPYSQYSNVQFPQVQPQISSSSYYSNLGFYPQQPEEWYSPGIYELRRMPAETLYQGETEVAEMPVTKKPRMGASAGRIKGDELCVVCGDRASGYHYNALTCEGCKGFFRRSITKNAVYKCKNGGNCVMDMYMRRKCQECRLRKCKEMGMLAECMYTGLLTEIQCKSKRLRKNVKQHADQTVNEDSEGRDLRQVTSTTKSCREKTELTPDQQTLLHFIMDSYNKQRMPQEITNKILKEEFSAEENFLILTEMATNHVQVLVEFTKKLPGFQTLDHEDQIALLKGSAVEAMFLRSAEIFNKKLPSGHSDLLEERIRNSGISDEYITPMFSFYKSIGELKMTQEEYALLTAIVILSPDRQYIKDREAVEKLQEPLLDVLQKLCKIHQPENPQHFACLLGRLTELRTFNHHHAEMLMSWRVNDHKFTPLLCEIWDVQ
Method in brief: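 Read-out: beta-lactamase FRET fluorescence (LiveBLAzer B/G substrate, 2 h, room temperature) in GeneBLAzer FXR-UAS-bla HEK 293T cells. Compounds were co-dosed with 50 uM chenodeoxycholic acid (final) and incubated 16 h at 37 °C.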

[6] = qHTS assay to identify small molecule antagonists of the farnesoid-X-receptor (FXR) signaling pathway - cell viability counter screen (AID 743221; active = well fitted cell-killing curve with a large enough effect in the repeat runs, not every such curve was filed as active; note: nearly all actives have a fitted effect of over 50% in size)
Method in brief: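 GeneBLAzer FXR-UAS-bla HEK 293T cells, compound plus chenodeoxycholic acid (50 uM final), 16 h at 37 C. CellTiter-Glo added to the same wells after the beta-lactamase read; luminescence read after 30 min at room temperature as viability.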

[7] = target: Vitamin D3 receptor (Homo sapiens) (UniProt P11473); experiment: qHTS assay to identify small molecule agonists of the vitamin D receptor (VDR) signaling pathway (AID 743222; calls by dose curve)
Chain of Vitamin D3 receptor (Homo sapiens) (P11473 whole entry, looked up): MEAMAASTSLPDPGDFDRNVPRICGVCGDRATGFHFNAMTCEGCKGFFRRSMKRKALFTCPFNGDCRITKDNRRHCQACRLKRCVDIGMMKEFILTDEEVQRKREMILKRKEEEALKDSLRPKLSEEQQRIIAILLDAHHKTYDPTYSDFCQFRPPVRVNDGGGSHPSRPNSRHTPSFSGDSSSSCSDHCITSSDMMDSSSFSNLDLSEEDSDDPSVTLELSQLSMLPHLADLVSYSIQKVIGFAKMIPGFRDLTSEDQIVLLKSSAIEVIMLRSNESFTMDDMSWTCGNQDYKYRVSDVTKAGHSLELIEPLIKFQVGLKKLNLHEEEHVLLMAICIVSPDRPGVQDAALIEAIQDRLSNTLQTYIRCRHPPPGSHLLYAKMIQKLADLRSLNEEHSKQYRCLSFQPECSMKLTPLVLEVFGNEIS
Method in brief: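 Beta-lactamase reporter readout (LiveBLAzer B/G FRET, 2 h RT) in VDR-bla cells after 16 h compound treatment at 37C, 5% CO2; cells pre-incubated 4 h before pin transfer of DMSO solutions.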

[8] = target: Vitamin D3 receptor (Homo sapiens) (UniProt P11473); experiment: qHTS assay to identify small molecule antagonists of the vitamin D receptor (VDR) signaling pathway (AID 743223; active = well fitted inhibition curve with a large enough effect in the signal ratio in the repeat runs, not every such curve was filed as active; the % refers to the signal ratio)
Method in brief: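 VDR-bla cells were treated with compound plus 3 nM final 1alpha,25-dihydroxyvitamin D3 for 16 h at 37C. Beta-lactamase reporter read by B/G FRET substrate fluorescence after 2 h at room temperature. qHTS format.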

[9] = qHTS assay to identify small molecule agonists of the vitamin D receptor (VDR) signaling pathway - cell viability counter screen (AID 743224); note: series mostly up to about 63 µM; nearly all actives have a fitted effect of over 50% in size
Method in brief: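 Cytotoxicity counter screen: VDR-bla cells, 16 h compound exposure at 37C, 5% CO2; CellTiter-Glo luminescence, 30 min RT, same wells as bla read.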

[10] = qHTS assay to identify small molecule antagonists of the vitamin D receptor (VDR) signaling pathway - cell viability counter screen (AID 743225); note: nearly all actives have a fitted effect of over 50% in size
Method in brief: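 VDR-UAS-bla HEK 293T cells were plated and incubated 4 h at 37C, then dosed with compound plus 3 nM (final) 1-alpha,25-dihydroxyvitamin D3 for 16 h. After the 2 h beta-lactamase read, viability in the same wells was read as CellTiter-Glo luminescence after 30 min at room temperature.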

[11] = qHTS assay to identify small molecule agonists of the NFkB signaling pathway (AID 1159509; active = well fitted curve in the direction sought with a large enough effect in the signal ratio in the repeat runs, not every such curve was filed as active; the % refers to the signal ratio; note: series mostly up to about 61 µM)
Method in brief: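 Agonist activity was read as beta-lactamase-driven FRET change (460 and 530 nm emission, 405 nm excitation) following 1.5 hr substrate loading at room temperature. Beforehand, ME-180 NFkB-bla reporter cells were treated with compounds for 5 hr at 37 C.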

[12] = qHTS assay to identify small molecule agonists of the NFkB signaling pathway - cell viability counter screen (AID 1159515; calls by dose curve; note: series mostly up to about 61 µM; nearly all actives have a fitted effect of over 55% in size)
Method in brief: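 ME-180 NFkB-bla cells, 2,000/well; overnight attach; compound 5 hr, 37 C/5% CO2; LiveBLAzer substrate 1.5 hr RT; then CellTiter-Glo in same wells, 30 min RT, luminescence read.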

[13] = qHTS assay to identify small molecule agonists of the endoplasmic reticulum stress response signaling pathway (AID 1159516; active = well fitted activation curve with a large enough effect in the signal ratio in the repeat runs, not every such curve was filed as active; the % refers to the signal ratio)
Method in brief: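 HeLa ESRE-bla reporter line; cpd 5 h, 37 C/5% CO2; LiveBLAzer B/G FRET substrate 2 h RT; ex 405, em 460/530 nm.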

[14] = qHTS assay to identify small molecule agonists of the endoplasmic reticulum stress response signaling pathway - cell viability counter screen (AID 1159517; calls by dose curve)
Method in brief: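 Cpd-treated ESRE-bla HeLa (5 hr, 37 C) → LiveBLAzer 2 hr RT → CellTiter-Glo 30 min RT → luminescence.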

[15] = qHTS assay to identify small molecule antagonists of the retinoid-related orphan receptor gamma (ROR-gamma) signaling pathway - cell viability counter screen (AID 1159520); note: nearly all actives have a fitted effect of over 50% in size
Method in brief: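 Tet-on ROR gamma CHO cells (1,000/well) were plated 4 hr, given compounds in DMSO for 2 hr at 37 C, then induced with 1 uM final doxycycline for 16 hr. Viability was read as ATP by CellTiter-Glo luminescence after 30 min.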

[16] = target: Nuclear receptor ROR-gamma (Homo sapiens) (UniProt P51449); experiment: qHTS assay to identify small molecule antagonists of the retinoid-related orphan receptor gamma (ROR-gamma) signaling pathway (AID 1159521)
Method in brief: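 Tet-on ROR-gamma CHO cells with ROR response element-luciferase reporter; compounds added 2 hr before 1 uM doxycycline induction, then 16 hr at 37 C. Antagonism scored as decreased ONE-Glo luminescence.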

[17] = qHTS assay to identify small molecule agonists of the AP-1 signaling pathway - cell viability counter screen (AID 1159525; calls by dose curve; note: nearly all actives have a fitted effect of over 55% in size)
Method in brief: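 Each titration point was normalised to DMSO and tetra n-octyl ammonium bromide controls. The read was Cell Titer Glo luminescence after 30 min at RT, following 5 h compound exposure of ME-180 AP-1-bla cells at 37 °C.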

[18] = qHTS assay to identify small molecule agonists of the AP-1 signaling pathway (AID 1159526; calls by dose curve)
[19] = qHTS assay to identify small molecule agonists of the farnesoid-X-receptor (FXR) signaling pathway - cell viability counter screen (AID 743218); note: nearly all actives have a fitted effect of over 45% in size
Method in brief: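 Luminescence from CellTiter-Glo, read after 30 min at RT, reports viability of GeneBLAzer FXR-UAS-bla HEK 293T cells treated 16 h with compounds in the wells used for the beta-lactamase reporter.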

[20] = target: Bile acid receptor (Homo sapiens) (UniProt Q96RI1); experiment: qHTS assay to identify small molecule agonists of the farnesoid-X-receptor (FXR) signaling pathway (AID 743220; active = well fitted activation curve with a large enough effect in the signal ratio in the repeat runs, not every such curve was filed as active; the % refers to the signal ratio)
Method in brief: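 FXR-UAS-bla HEK 293T cells carrying a UAS-driven beta-lactamase reporter were plated for 5 h at 37C/5% CO2, then exposed to DMSO-dissolved Tox21 10K compounds for 16 h at 37C. A LiveBLAzer B/G FRET substrate was loaded for 2 h at room temperature before fluorescence reading.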

Measured: Potency

Cc1ccccc1N1CCN(CCc2nnc3n2CCCC3)CC1
inactive: [1] | [2] | [3] | [4] | [5] | [6] | [7] | [8] | [9] | [10] | [11] | [12] | [13] | [14] | [15] | [16] | [17] | [18]

C[CH2][Ge]([Cl])([CH2]C)[CH2]C
inactive: [1] | [2] | [3] | [4] | [5] | [19] | [20] | [6] | [7] | [8] | [9] | [10] | [11] | [12] | [13] | [14] | [15] | [16] | [17] | [18]

SCCSCCS
inactive: [1] | [2] | [3] | [4] | [5] | [19] | [20] | [6] | [7] | [9] | [10] | [11] | [12] | [13] | [14] | [15] | [16] | [17] | [18]

CC(=O)OC(C)(C)Cc1ccccc1
inactive: [1] | [2] | [3] | [4] | [5] | [19] | [20] | [6] | [7] | [8] | [9] | [10] | [11] | [12] | [13] | [14] | [15] | [16] | [17] | [18]

CCCCCCCCCOCC1CO1 (stereo not drawn)
inactive: [1] | [2] | [3] | [4] | [6] | [7] | [8] | [9] | [10] | [11] | [12] | [13] | [14] | [15] | [16] | [17] | [18]

CCCOCCOCCOCCO
inactive: [1] | [2] | [3] | [4] | [5] | [6] | [7] | [9] | [10] | [11] | [12] | [13] | [14] | [15] | [16] | [17] | [18]

CN(C)CCOCCN(C)CCO
inactive: [1] | [2] | [3] | [4] | [6] | [7] | [8] | [9] | [10] | [11] | [12] | [13] | [14] | [15] | [16] | [17] | [18]

O=C(O)c1c(Cl)ccc(Cl)c1Cl
inactive: [1] | [2] | [3] | [4] | [19] | [6] | [7] | [9] | [10] | [11] | [12] | [13] | [14] | [15] | [16] | [17] | [18]

O=C(O)CCNC(=O)c1ccccc1
inactive: [1] | [2] | [3] | [4] | [19] | [6] | [11] | [12] | [13] | [14] | [15] | [16] | [17] | [18]

O=P(O)(O)OCC(O)CO (stereo not drawn)
inactive: [1] | [2] | [3] | [4] | [5] | [19] | [20] | [6] | [9] | [10] | [11] | [12] | [13] | [14] | [15] | [16] | [17] | [18]

C[C@H](CCC(=O)NCC(=O)O)[C@H]1CC[C@H]2[C@@H]3[C@H](O)C[C@@H]4C[C@H](O)CC[C@]4(C)[C@H]3C[C@H](O)[C@]12C
inactive: [1] | [3] | [5] | [19] | [6] | [7] | [8] | [9] | [11] | [12] | [13] | [14] | [15] | [16] | [17] | [18]

CCC1Nc2cc(Cl)c(S(N)(=O)=O)cc2S(=O)(=O)N1 (stereo not drawn)
inactive: [2] | [3] | [4] | [5] | [19] | [6] | [7] | [8] | [9] | [10] | [11] | [12] | [13] | [14] | [15] | [16] | [17] | [18]

CCC(=O)OCCC(C)CCC=C(C)C (stereo not drawn)
inactive: [1] | [2] | [3] | [19] | [6] | [7] | [8] | [10] | [11] | [12] | [13] | [14] | [15] | [16] | [17] | [18]

CCCCC[Si](OCC)(OCC)OCC
inactive: [1] | [2] | [3] | [4] | [6] | [9] | [10] | [11] | [12] | [13] | [14] | [15] | [16] | [17] | [18]

CC(=O)c1ccc2c(c1)CCCC2
inactive: [1] | [2] | [3] | [4] | [19] | [6] | [7] | [9] | [11] | [12] | [13] | [14] | [15] | [16] | [18]

Cc1ccccc1C
inactive: [1] | [2] | [3] | [4] | [19] | [6] | [7] | [9] | [10] | [11] | [12] | [13] | [14] | [15] | [16] | [18]
